A short description of test [1]: Confirmatory qHTS to identify inhibitors of SARS-CoV-2 cell entry (AID 1645844). Also: nearly all actives have a fitted effect of over 45% in size. Also: potency is read from the fitted curve at half-maximal effect. As to activity, negative = inhibition: % is scaled to controls: 0 for no effect and ±100 for the full control effect. The procedure, abridged: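 Luminescence entry read-out after 48 h: spike-pseudotyped MLV particles (Wuhan-Hu-1, 19-aa C-terminal truncation) added to compound-pretreated (1 h) HEK293-ACE2 cells; Data were normalised to bald PP and spike PP wells.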
Test [2] in a line: Cytotoxicity counterscreen for inhibitors of SARS-CoV-2 cell entry (AID 1645845). Also: nearly all actives have a fitted effect of over 50% in size. As to conditions: outcome: dose series up to 57.1 µM unless noted. A digest of the protocol: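 ATP-content luminescence (ATPLite 1step, 15 min RT) read after 48 h compound exposure of Expi293F cells stably expressing human ACE2; normalized to cells-only wells and media-only wells.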
Test [3] in a line: VSVG counterscreen qHTS to identify inhibitors of SARS-CoV-2 cell entry (AID 1645847). Also: nearly all actives have a fitted effect of over 65% in size. Also: potency is read from the fitted curve at half-maximal effect. As to activity change, negative = inhibition: % is scaled to controls: 0 for no effect and ±100 for the full control effect. A digest of the protocol: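 HEK293-ACE2 cells (Expi293F stably expressing human ACE2) were pretreated with compound for 1 h at 37 °C, then infected with MLV-based VSV-G pseudotyped particles for 48 h. Luciferase luminescence was normalized to VSV-G PP and bald PP wells.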
A short description of test [4]: Primary qHTS to identify inhibitors of SARS-CoV-2 cell entry (AID 1645846). Also: nearly all actives have a fitted effect of over 45% in size. Also: potency is read from the fitted curve at half-maximal effect. As to conditions: SARS-CoV-2 pseudovirus cell entry assay, luminescence; activity change, negative = inhibition: at 57.1 µM (top of the series) unless noted. The procedure, abridged: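 Luminescence readout (Bright-Glo luciferase) 48 h after pseudoparticle addition. HEK293-ACE2 cells, 1500/well; compound pre-incubation 1 h; Normalized to spike PP and bald PP.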

A short description of test [5]: S16 Schwann cell PMP22 intronic element beta-lactamase assay (AID 624044). Also: potency is read from the fitted curve at half-maximal effect; nearly all actives have a fitted effect of over 15% in size. The following applies: S16 rat Schwann cells, PMP22 element beta-lactamase FRET, 24 h; ratio activity, negative = inhibition: at 38.3 µM (top of the series) unless noted. A digest of the protocol:
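Beta-lactamase reporter under a PMP22 intronic regulatory element in stable S16 rat Schwann cells; 24 h compound exposure. 460 nm blue signal normalized between DMSO (0%) and potassium clavulanate, with 535 nm FRET tracking viability; curves classed by r2 and response.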

SMILES strings stand for the structures. Values joined by “and” are separate entries in the source; they are usually repeats but may differ in a detail not shown here. Equal entries are not always repeated. Records with an inconclusive call do not appear. Active and inactive are the calls of the source. Calls follow the shape of the full dose curve.

`C=CC(=O)Nc1cccc(Nc2nc(Nc3ccc(OCCOC)cc3)ncc2F)c1`: the figures for the Potency in test [1] and in test [3] were 6.81 µM (active) and 4.82 µM (active), respectively. In addition, the Potency entry in test [2] is “inactive”.

Take `Cc1c[nH]c2ncnc(N3CCC(CN)(C(=O)Nc4cccc(OC(=O)N(C)C)c4)CC3)c12`: the Potency result in test [1], in test [2] and in test [3] was “inactive” in each case. For the same molecule, in test [4], the activity change, negative = inhibition was -8.16% and -70.1%.

In the case of `Cc1[nH]c2ccc(F)cc2c1-c1nc2c3cccnc3c3ncccc3c2[nH]1`, the Potency in test [1] was 0.555 µM (active); in test [3], 1.75 µM (active). Also, the Potency entry in test [2] was “inactive”. In test [4], the activity change, negative = inhibition was -96.1% [at 114 µM].

For the molecule `O=c1c(-c2ccc(O)cc2)coc2c([C@@H]3O[C@H](CO)[C@@H](O)[C@H](O)[C@H]3O)c(O)ccc12`, the Potency entry in test [1] and in test [2] was “inactive” throughout. Moreover, the activity change, negative = inhibition in test [4] was -22.1%.

Turning to `CS(=O)(=O)c1ccc(-c2cnc(NCc3ccco3)n3cnnc23)cc1`, in test [1], the Potency was 27.1 µM (active). The Potency entry in test [2] and in test [3] was “inactive” each time. The activity change, negative = inhibition in test [4] is -43.5%.

`Nc1ncc(C(=O)NC2CN(C(=O)C3CC3)C2)c2ccc(-c3cccc(F)c3)nc12`: in test [1], the Potency was 2.71 µM (active). Besides, the Potency result in test [2] is “inactive”.

Consider `CN1CCC(c2c(O)cc(O)c3c(=O)cc(-c4ccccc4Cl)oc23)C1CO` (stereo not drawn), for which the results for the Potency in test [1], in test [4] and in test [3] were 3.04 µM (active), 2.82 µM (active) and 2.41 µM (active), respectively. Also, the Potency entry in test [2] was “inactive”.

For the molecule `C[C@H]1COCCN1c1cc(C2(S(=O)(=O)C3CC3)CC2)nc(-c2ccc(NC(=S)NCCO)cc2)n1`, the Potency in test [1] was 0.764 µM (active); in test [3] it was 0.304 µM (active). Besides, the Potency result in test [2] was “inactive”. In test [4], the activity change, negative = inhibition is -79.3%.

In the case of `NC(=O)/C(=C/n1cnc(-c2cc(C(F)(F)F)cc(C(F)(F)F)c2)n1)c1cncnc1`, the values for the Potency in test [1] and in test [3] were 0.607 µM (active) and 0.108 µM (active), respectively. Further, the Potency result in test [2] was “inactive”.

On to `O=C(O)c1ccc(-c2c[nH]c3ncc(-c4ccccc4)cc23)cc1C1CCCC1`, for which the Potency is 1.36 µM (active) in test [1] and 0.541 µM (active) in test [3]. In test [2], the Potency entry was “inactive”.

As to `COCCNCc1ccc(-c2cc3nccc(Oc4ccc(NC(=S)NC(=O)Cc5ccc(F)cc5)cc4F)c3s2)nc1`, the Potency in test [1] is 3.83 µM (active); in test [3], 1.36 µM (active).

As for `O=C1NC(=O)[C@@H](c2c[nH]c3ccccc23)[C@H]1c1cn2c3c(cccc13)CCC2`, the Potency in test [1] was 7.64 µM (active); in test [3] it was 1.52 µM (active).

Take `COc1cccc2c1C(=O)c1c(O)c3c(c(O)c1C2=O)C[C@@](O)(/C(CO)=N/NC(=O)CCCCCN1C(=O)C=CC1=O)C[C@@H]3O[C@H]1C[C@H](N)[C@H](O)[C@H](C)O1`: the Potency is 0.429 µM (active) in test [1], 1 µM (active) in test [4] and 0.341 µM (active) in test [3].

Turning to `O=C(CCCCCCC(=O)N/N=C/c1ccc(N(c2ccccc2)c2ccccc2)cc1)NO`, the results for the Potency in test [1], in test [4] and in test [3] were 8.79 µM (active), 3.16 µM (active) and 7.84 µM (active), respectively.

Regarding `O=C1NC(=O)C(c2cnc3ccccn23)=C1c1cn2c3c(cc(F)cc13)CN(C(=O)N1CCCCC1)CC2`, the Potency in test [1] is 2.15 µM (active); in test [3], 0.152 µM (active).

With `COc1ccc2[nH]c3c(c2c1)CCN[C@]31CS[C@@H]2c3c(OC(C)=O)c(C)c4c(c3[C@H](COC1=O)N1[C@@H]2[C@H]2c3c(cc(C)c(OC)c3O)C[C@@H]([C@@H]1O)N2C)OCO4`, the values for the Potency in test [1], in test [4] and in test [3] were 0.0044 µM (active), 0.631 µM (active) and 0.0035 µM (active), respectively.

On to `CN1CCN(CCCNc2ncc(Cl)c(-c3cc4c(C(=O)NC5CC5)cccc4s3)n2)CC1`, for which the Potency result in test [2] was “inactive”.

As for `COc1cc(F)ccc1-c1ncnc(Nc2cccc(CS(C)(=N)=O)c2)n1` (stereo not drawn), the Potency in test [1] is 3.83 µM (active); in test [3] it was 4.29 µM (active).

`CCN(CCCOc1ccc2c(Nc3cc(CC(=O)Nc4cccc(F)c4)[nH]n3)ncnc2c1)CCOP(=O)(O)O`: the values for the Potency in test [1] and in test [3] were 0.0341 µM (active) and 0.0764 µM (active), respectively. The activity change, negative = inhibition in test [4] is -62.3%.

As to `C[C@@]12C(=O)OC(=O)[C@]1(C)[C@H]1CC[C@@H]2O1`, the Potency is 3.37 µM (active) in test [5], 4.82 µM (active) in test [1], 8.91 µM (active) in test [4] and 3.04 µM (active) in test [3].

As for `CC[C@]1(O)CC2CN(CCc3c([nH]c4ccccc34)[C@@](C(=O)OC)(c3cc4c(cc3OC)N(C)[C@H]3[C@@](O)(C(=O)OC)[C@H](OC(C)=O)[C@]5(CC)C=CCN6CC[C@]43[C@@H]65)C2)C1` (stereo partly drawn), the Potency in test [1] was 0.0043 µM (active); in test [3] it was 0.0383 µM (active).

On to `COc1ccc(S(=O)(=O)N2CCc3cccc(-c4ccncc4)c32)cc1`, for which the Potency was 0.961 µM (active) in test [1] and 1.52 µM (active) in test [3].

Consider `O=C(O)/C(S)=C/c1ccc(I)cc1`, for which the Potency entry in test [2] was “inactive”.

Turning to `CCc1cc(C(N)=O)ccc1-n1nc(C(C)C)c2c(-n3cnc(-c4cnn(C)c4)c3)ccnc21`, the Potency in test [1] is 10.8 µM (active); in test [3], 3.04 µM (active).

Take `CNC(=O)c1cccc(-c2ccc3c(N4CCOC[C@@H]4C)nc(N4CCOC[C@@H]4C)nc3n2)c1`: the Potency in test [1] is 2.41 µM (active); in test [3], 2.71 µM (active).

Turning to `CN(C)CCCOc1ccc(-c2ccc3ncc4c(c3c2)n(C2CCOCC2)c(=O)n4C)cn1`, the Potency was 5.91 µM (active) in test [1] and 2.35 µM (active) in test [3].

Regarding `O=C(Nc1ccnc(NC(=O)C2CC2)c1)c1c(Cl)cccc1Cl`, the Potency was 1.92 µM (active) in test [1] and 2.71 µM (active) in test [3]. In test [4], the activity change, negative = inhibition is -97%.

Values taken from PubChem BioAssay (NCATS).
